Compounds with a hit are over-represented: about 5.7% of the library has one in this group of screens.
AHR activator – AHR activators, primary screen, cell-based, luminescence, luciferase reporter, human; AHR-responsive luciferase reporter cells; activation, % at 5 µM; 2.5% of 320,000 active; in the data active = activation above about 47%;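 note: 0% = vehicle wells and 100% = reference agonist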
Target sequence (P35869 whole entry, looked up): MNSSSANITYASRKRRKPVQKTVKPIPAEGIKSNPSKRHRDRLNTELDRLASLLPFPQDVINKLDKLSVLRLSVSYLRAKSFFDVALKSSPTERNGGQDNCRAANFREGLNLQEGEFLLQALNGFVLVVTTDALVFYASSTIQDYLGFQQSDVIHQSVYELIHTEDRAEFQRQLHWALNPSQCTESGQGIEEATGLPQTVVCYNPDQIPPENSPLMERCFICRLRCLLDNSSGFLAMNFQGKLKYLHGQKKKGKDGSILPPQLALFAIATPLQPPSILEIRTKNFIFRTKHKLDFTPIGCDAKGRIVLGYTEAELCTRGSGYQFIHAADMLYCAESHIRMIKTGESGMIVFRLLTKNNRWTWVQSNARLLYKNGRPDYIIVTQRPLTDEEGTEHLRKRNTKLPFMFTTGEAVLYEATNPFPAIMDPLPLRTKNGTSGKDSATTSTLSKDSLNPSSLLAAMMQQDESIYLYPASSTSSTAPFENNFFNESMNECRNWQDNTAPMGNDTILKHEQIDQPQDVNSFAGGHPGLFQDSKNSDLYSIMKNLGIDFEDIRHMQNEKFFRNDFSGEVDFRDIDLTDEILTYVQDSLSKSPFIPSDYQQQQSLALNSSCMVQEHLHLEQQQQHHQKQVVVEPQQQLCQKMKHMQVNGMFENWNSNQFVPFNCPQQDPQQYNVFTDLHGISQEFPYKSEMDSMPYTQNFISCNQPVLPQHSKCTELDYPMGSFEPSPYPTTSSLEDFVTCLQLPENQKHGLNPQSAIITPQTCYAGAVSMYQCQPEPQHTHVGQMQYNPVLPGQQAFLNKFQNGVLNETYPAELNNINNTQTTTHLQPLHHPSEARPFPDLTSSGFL
hcDAF12 agonist – H. contortus DAF-12 nuclear receptor activators, primary screen, cell-based, luminescence, HEK293, lit1-tk-luc reporter | AID 652067, 2013 | HEK293 hcDAF-12 lit1-tk-luc reporter; 0% DMSO, 100% Δ7-dafachronic acid | activation, % at 6.8 µM | 1.4% of 370,000 active;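 active = activation above the mean of all tested compounds plus 3 SD, cut at about 5.5% in these data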;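 note: 100% = response to 3 µM Δ7-dafachronic acid high control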
hgDAF12 agonist – H. glycines DAF-12 receptor agonists, primary screen, cell-based, luminescence, HEK293, GAL4 fusion, UAS-luciferase. Nuclear hormone receptor DAF-12 (Heterodera glycines), GAL4 fusion. HEK293 GAL4-hgDAF12 UAS-luciferase reporter, agonist luminescence; normalized to butyrate control. activation, % at 6.8 µM. 1.8% of 370,000 active;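 active = activation above a cutoff set at the mean of all screened compounds plus 3 SD, cut at about 10% in these data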;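 note: 0% = DMSO wells and 100% = sodium butyrate wells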
DAX1 inh-1 – DAX1 (NR0B1) inhibitors, primary screen, cell-based, HEK293, Gal4-DAX1, luciferase luminescence; HEK293 Gal4-DAX1 luciferase reporter; 0.99% of 340,000 active; inhibition, % at 6.75 µM; AID 504766, 2011; Nuclear receptor subfamily 0 group B member 1 (Homo sapiens), P51843;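 active = inhibition above the mean over all tested compounds plus 3 SD, cut at about 4.2% in these data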;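 note: 0% = DAX1-transfected cells with DMSO and 100% = empty-vector control cells with DMSO; inhibition shows as a rise in luminescence from relieved DAX1 repression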
ssDAF12 agonist – S. stercoralis DAF-12 nuclear receptor activators, primary screen, cell-based, luminescence, HEK293, GRIP1 co-expression, lit1-tk-luc; Nuclear hormone receptor DAF-12 (Strongyloides stercoralis); HEK293 ssDAF-12/GRIP1 lit1-tk-luc reporter; % of 3 µM dafachronic acid response; activation, % at 6.8 µM; 1% of 370,000 active; AID 652126, 2013;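 active = activation above the mean over all tested compounds plus 3 SD, cut at about 0.9% in these data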;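 note: 0% = DMSO-only wells and 100% = 3 µM delta7-dafachronic acid wells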
DAX1 inh-2 – DAX1 (NR0B1) inhibitors on StAR promoter, primary screen, cell-based, luminescence, SF-1 (NR5A1), full-length DAX-1; HEK293T StAR-luciferase reporter, SF-1/DAX-1 repression relief; inhibition, % at 6.8 µM; 1.1% of 370,000 active;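 active = inhibition above the mean over all tested compounds plus 3 SD, cut at about 3.6% in these data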;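 note: 0% = DAX-1 cells with DMSO and 100% = cells lacking DAX-1 with DMSO; higher inhibition means more luminescence from relief of DAX-1 repression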
Starred values were filed as active, the others as inactive.

Screening COc1ccc2cc(-c3ccon3)ccc2c1 returned AHR activator 0, hcDAF12 agonist 2, hgDAF12 agonist 6, DAX1 inh-1 2, ssDAF12 agonist -1 and DAX1 inh-2 0.
For COCC(=O)Nc1nc(-c2ccccc2)ns1 the results were AHR activator 47*, hcDAF12 agonist 2, hgDAF12 agonist 4, DAX1 inh-1 1, ssDAF12 agonist 0 and DAX1 inh-2 1.
C=CCn1cccc(C(=O)Nc2ccc(SC)cc2)c1=O was read as AHR activator 65*, hcDAF12 agonist -1, hgDAF12 agonist 7, DAX1 inh-1 0, ssDAF12 agonist -1 and DAX1 inh-2 -1.
`CCOc1ccc(NC(C)=O)cc1` gave AHR activator 5, hcDAF12 agonist -2, hgDAF12 agonist -1, DAX1 inh-1 3, ssDAF12 agonist -1 and DAX1 inh-2 0.
`COc1ccc(C(=O)Nc2nncs2)cc1S(=O)(=O)N1CC(c2ccccc2)CC1=O` (centres undefined) gave AHR activator 1, hcDAF12 agonist -2, hgDAF12 agonist -4, DAX1 inh-1 8.0*, ssDAF12 agonist -1 and DAX1 inh-2 0.
Screening COC(=O)c1ccc2nc(C3CCCCC3)c(Cc3ccccc3C(F)(F)F)n2c1 returned hcDAF12 agonist 2, hgDAF12 agonist 2, ssDAF12 agonist 0 and DAX1 inh-2 3.6*.
COC(=O)c1cccc(NC(=O)Nc2ccccc2OC)c1 was read as AHR activator 3, hcDAF12 agonist -1, hgDAF12 agonist 5, DAX1 inh-1 6.5*, ssDAF12 agonist -1 and DAX1 inh-2 0.
COc1ccccc1NC(=O)c1nn(C)c(C(=O)Nc2ccccc2OC)c1[N+](=O)[O-] was read as AHR activator 59*, hcDAF12 agonist -2, hgDAF12 agonist -1, DAX1 inh-1 1, ssDAF12 agonist -1 and DAX1 inh-2 0.
For Cc1cc(N/N=C/c2ccccc2O)nc(N2CCOCC2)n1 the results were AHR activator 7, hcDAF12 agonist -2, hgDAF12 agonist 3, DAX1 inh-1 -1, ssDAF12 agonist -1 and DAX1 inh-2 0.
c1ccc2c(Nc3nc(N4CCOCC4)c4ccccc4n3)cccc2c1 was read as AHR activator 71*, hcDAF12 agonist -1, hgDAF12 agonist -1, DAX1 inh-1 -2, ssDAF12 agonist -2 and DAX1 inh-2 -2.
Screening COc1ccc2nc(-c3ccccn3)[nH]c2c1 returned AHR activator 47*, hcDAF12 agonist 5, hgDAF12 agonist 12*, DAX1 inh-1 2, ssDAF12 agonist 0 and DAX1 inh-2 2.
Screening Cc1cc(C(=O)NNS(=O)(=O)c2cccc(Cl)c2)nn1C(C)(C)C returned AHR activator 41, hcDAF12 agonist -1, hgDAF12 agonist -1, DAX1 inh-1 4.2*, ssDAF12 agonist -1 and DAX1 inh-2 0.
`CC(NC(=O)[C@H](C)NC(=O)c1ccco1)c1ccc(S(N)(=O)=O)cc1` (some centres undefined) gave AHR activator -1, hcDAF12 agonist -1, hgDAF12 agonist 2, DAX1 inh-1 0, ssDAF12 agonist -1 and DAX1 inh-2 0.
CC(C1CC1)N(C(=O)c1ccccc1[N+](=O)[O-])c1ccccc1 (centres undefined) was read as AHR activator 0, hcDAF12 agonist -1, hgDAF12 agonist 2, DAX1 inh-1 -1, ssDAF12 agonist -2 and DAX1 inh-2 -1.
N#Cc1cc([N+](=O)[O-])ccc1NCCCn1ccnc1 was read as AHR activator 37, hcDAF12 agonist 0, hgDAF12 agonist 0, DAX1 inh-1 0, ssDAF12 agonist -1 and DAX1 inh-2 0.
O=C(Cc1cccc2ccccc12)Nc1nc(-c2cccc([N+](=O)[O-])c2)cs1 was read as AHR activator 0, hcDAF12 agonist 2, hgDAF12 agonist 1, DAX1 inh-1 0, ssDAF12 agonist 1 and DAX1 inh-2 0.
`COc1ccc(-c2cc(-c3nnc(SCC(=O)Nc4ccc(-c5nc6ccc(C)cc6s5)cc4)n3N)[nH]n2)cc1` gave hcDAF12 agonist 3, hgDAF12 agonist 13*, ssDAF12 agonist 0 and DAX1 inh-2 1.
CCOc1ccccc1N=Nc1c(C)[nH]n(C(N)=S)c1=O was read as AHR activator 65*, hcDAF12 agonist -1, hgDAF12 agonist 7, DAX1 inh-1 0, ssDAF12 agonist -1 and DAX1 inh-2 0.
For CNS(=O)(=O)c1cccc(C(=O)NCC2(N3CCCCC3)CCCCC2)c1 the results were AHR activator -2, hcDAF12 agonist 2, hgDAF12 agonist -1, DAX1 inh-1 0, ssDAF12 agonist -1 and DAX1 inh-2 0.
O=C(Nc1ccccc1Cl)c1cc(S(=O)(=O)N2CCCCC2)ccc1N1CCOCC1 was read as AHR activator 2, hcDAF12 agonist -1, hgDAF12 agonist -1, DAX1 inh-1 0, ssDAF12 agonist -2 and DAX1 inh-2 -1.
`Cc1sc2nc(CSCC(=O)Nc3ccc(C(F)(F)F)cc3)[nH]c(=O)c2c1C` gave AHR activator 59*, hcDAF12 agonist -1, hgDAF12 agonist 3, DAX1 inh-1 0, ssDAF12 agonist -1 and DAX1 inh-2 -1.
`Cc1ccc(NC(=S)N/N=C2\CC(C)(C)Oc3ccc(O)cc32)cc1` gave AHR activator 70*, hcDAF12 agonist -2, hgDAF12 agonist 0, DAX1 inh-1 0, ssDAF12 agonist -1 and DAX1 inh-2 -1.
`O=C(NCc1ccc(Cl)cc1)C(=O)NCC1OCCCN1S(=O)(=O)c1cccs1` (centres undefined) gave AHR activator 2, hcDAF12 agonist -1, hgDAF12 agonist -3, DAX1 inh-1 0, ssDAF12 agonist -1 and DAX1 inh-2 -1.
Screening c1ccc(-c2nc3ccccc3nc2-c2ccccn2)nc1 returned AHR activator 9, hcDAF12 agonist 1, hgDAF12 agonist 1, DAX1 inh-1 1, ssDAF12 agonist -2 and DAX1 inh-2 0.
Screening O=C(c1cc2c(c(-c3cccc(-c4ccncc4)c3)n1)[C@@H](CCO)N(C(=O)c1ccc3c(c1)OCO3)C2)N1CCOCC1 returned hcDAF12 agonist 3, hgDAF12 agonist 8, ssDAF12 agonist 0 and DAX1 inh-2 3.7*.
For COc1ccc(Cl)cc1Nc1nc(-c2sc(NC(=O)CC(C)C)nc2C)cs1 the results were AHR activator 38, hcDAF12 agonist -2, hgDAF12 agonist 0, DAX1 inh-1 1, ssDAF12 agonist -1 and DAX1 inh-2 0.
Fc1cccc2sc(Nc3nc4c(F)cccc4s3)nc12 was read as AHR activator 34, hcDAF12 agonist 5, hgDAF12 agonist 3, DAX1 inh-1 1, ssDAF12 agonist 0 and DAX1 inh-2 1.

Screening results: PubChem BioAssay, The Scripps Research Institute Molecular Screening Center
